{"source": "PubChem BioAssay AID504834", "about": "(National Center for Advancing Translational Sciences (NCATS), 2011)", "note": "Among all 320,000 compounds or so, about 22,000 (6.9%) were called active. Roughly 27% stayed inconclusive and do not appear here. Calls follow the shape of the dose curve; as a rule, active = well fitted inhibition curve with a large enough effect; inconclusive = small, poorly fitted or top-dose-only effect, or another doubt; inactive = no such curve, though single readings can be large or run the other way. The entries come from a sample that favours actives as a whole. A call without a number means that no potency is given here. Potency is read from the fitted curve at half-maximal effect.", "data": [{"assay": "Primary qHTS for delayed death inhibitors of the malarial parasite plastid, 96 hour incubation", "conditions": "P. falciparum luciferase reporter growth; series mostly up to 28.7 µM", "outline": "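Two-generation exposure (96 h) targets delayed-death phenotype. Reporter parasites carrying integrated firefly luciferase, in red cells at 2% hematocrit and 0.05% parasitemia final, kept at 37 C, 5% CO2; luminescence loss indicates inhibition.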", "values": [{"smiles": "Nc1ccn(C2CC(O)C(CO)O2)c(=O)n1", "note": "(stereo unspecified)", "Potency": "inactive"}, {"smiles": "COc1ccc(/C=C/C(=O)c2ccc(NS(=O)(=O)c3ccc(C)cc3)cc2)cc1O", "Potency": "11.7 µM (active)"}, {"smiles": "O=C(Cn1cc(C(=O)c2cccs2)c2ccccc21)NCc1cccs1", "Potency": "inactive"}, {"smiles": "CCOCCCNC(=O)C(NC(=O)CNC(=O)c1ccccc1)c1ccc(C)cc1", "note": "(stereo unspecified)", "Potency": "9.28 µM (active)"}, {"smiles": "Cn1nc(C(=O)OCC(=O)N(Cc2ccccc2)C(C)(C)C)c2ccccc2c1=O", "Potency": "inactive"}, {"smiles": "CCn1cc(C(=O)NCCO)c(=O)c2cc(F)c(N3CCN(C)CC3)cc21", "Potency": "inactive"}, {"smiles": "Cn1c(CO)cnc1SCc1ccccc1", "Potency": "inactive"}, {"smiles": "COc1ccc(C(=O)NC(=S)N2CCNC(=O)C2CC(=O)OC(C)C)cc1", "note": "(stereo unspecified)", "Potency": "inactive"}, {"smiles": "Cc1nc(C)c(-c2nnc(-c3cccc(S(=O)(=O)N(C)C)c3)o2)cc1C(=O)NN", "Potency": "inactive"}, {"smiles": "CCOC(=O)C1CCN(Cc2nnc(-c3cccc(Br)c3)o2)CC1", "Potency": "inactive"}, {"smiles": "CC(C)CCn1c(=O)c2c(nc3n2CCCN3Cc2ccccc2)n(C)c1=O", "Potency": "6.57 µM (active)"}, {"smiles": "OCCN1CCN(c2nnc(-c3ccccc3)c3ccccc23)CC1", "Potency": "inactive"}, {"smiles": "COc1ccc(OC)c(CN2CCN(C(=O)CNC(=O)c3cc(C)cc(C)c3)CC2)c1", "Potency": "inactive"}, {"smiles": "Cc1nonc1C(=O)N/N=C/c1ccc(O)cc1", "Potency": "0.262 µM (active)"}, {"smiles": "O=C(NCCCN1CCCCC1)C1CC(=O)N(CCc2ccccc2)C1", "note": "(stereo unspecified)", "Potency": "inactive"}, {"smiles": "O=C1CC(NNc2ccccc2)C(=O)N1c1cccc(Cl)c1", "note": "(stereo unspecified)", "Potency": "inactive"}, {"smiles": "Cc1cc(-n2cnc(-c3cn(C)nc3C)n2)no1", "Potency": "inactive"}, {"smiles": "Cc1ccc(NC(=O)CN2CCc3ccccc3C2)cc1C", "Potency": "inactive"}, {"smiles": "COc1ccc(-n2c(-c3ccccc3)nc3ccccc3c2=O)cc1", "Potency": "inactive"}, {"smiles": "C/C(Cc1ccccc1)=N\\NC(=O)CNC(=O)c1ccccc1Cl", "Potency": "inactive"}, {"smiles": "COc1cccc2c(N/N=C/c3ccco3)cc(C)nc12", "Potency": "inactive"}, {"smiles": "CC(NCC(=O)Nc1cc(Cl)cc(Cl)c1)c1ccccc1", "note": "(stereo unspecified)", "Potency": "inactive"}, {"smiles": "Cc1ccc(S(=O)(=O)N2CCCCC2)cc1C(=O)N(C)CC(=O)Nc1cccc(F)c1", "Potency": "inactive"}, {"smiles": "O=c1[nH]c(=O)n(Cc2ccco2)c2c1C(C(F)(F)F)(C(F)(F)F)N=C(c1ccco1)N2", "Potency": "inactive"}, {"smiles": "CCOC(=O)CNC(=O)CSc1ncccc1-c1nc2ccccc2[nH]1", "Potency": "inactive"}, {"smiles": "Cc1ccc(OCC(=O)c2cc(C)n(Cc3ccco3)c2C)c([N+](=O)[O-])n1", "Potency": "inactive"}, {"smiles": "Cc1ccc(C(=O)NC(=S)NCCN2CCOCC2)cc1", "Potency": "inactive"}, {"smiles": "Cc1ccc(OCC(=O)NCCCNC(=O)c2cccnc2)cc1C", "Potency": "inactive"}, {"smiles": "O=C(NC(Cc1ccc(O)cc1)C(=O)O)/C(=C/c1ccccc1)NC(=O)c1ccccc1", "note": "(stereo unspecified)", "Potency": "11.7 µM (active)"}, {"smiles": "NC(=O)C1CCN(C(=O)CC2C(=O)NCCN2Cc2cccc(Oc3ccccc3)c2)CC1", "note": "(stereo unspecified)", "Potency": "inactive"}, {"smiles": "COc1ccc(/C=N/Nc2cc(N3CCOCC3)nc(C)n2)c(OC)c1", "Potency": "inactive"}, {"smiles": "CCn1ccnc1CN(C)C(=O)c1cc(COc2ccc(-n3cncn3)cc2)on1", "Potency": "inactive"}, {"smiles": "CC(=O)Nc1cccc(NC(=O)CSc2nccn2Cc2ccc(F)cc2)c1", "Potency": "inactive"}, {"smiles": "CN1C(=O)c2ccccc2C(C(=O)NCCCN2CCCC2)C1c1c[nH]c2ccccc12", "note": "(stereo unspecified)", "Potency": "10.4 µM (active)"}, {"smiles": "Cc1nc2ccccc2n1CC(O)c1ccccc1", "note": "(stereo unspecified)", "Potency": "inactive"}, {"smiles": "COc1ccc2c(c1)C(c1cccs1)=NNC(c1cccnc1)=N2", "Potency": "inactive"}, {"smiles": "NCCCCCC(=O)N/N=C/c1ccc2nccnc2c1", "Potency": "inactive"}, {"smiles": "Cn1c(SCC(=O)Nc2nccs2)nnc1-c1cccnc1", "Potency": "inactive"}, {"smiles": "CCCNC(=O)OC[C@H]1O[C@H](CCO/N=C/[C@@H](NS(=O)(=O)c2ccc(C)cc2)[C@H](C)/C=C/CC(=O)OC)C=C[C@@H]1Oc1ccc(OC)cc1", "Potency": "7.38 µM (active)"}, {"smiles": "Cn1cnnc1SCc1nnc(-c2ccccc2Br)o1", "Potency": "inactive"}, {"smiles": "O=C(NCc1ccco1)/C(=C/c1ccco1)NC(=O)c1ccccc1", "Potency": "inactive"}, {"smiles": "O=C(Nc1nc2ccc([N+](=O)[O-])cc2s1)c1ccc(S(=O)(=O)N2CCCc3ccccc32)cc1", "Potency": "inactive"}, {"smiles": "Cc1ccc(C(=O)OCC(=O)N2CC(C)CC(C)C2)cc1S(=O)(=O)N1CCCCC1", "note": "(stereo unspecified)", "Potency": "inactive"}, {"smiles": "OC(c1nc2ccc(F)cc2[nH]1)C(O)c1nc2ccc(F)cc2[nH]1", "note": "(stereo unspecified)", "Potency": "inactive"}, {"smiles": "O=C(O)c1ccc(NC(=O)c2ccc(COc3ccc(Cl)cc3)o2)cc1", "Potency": "inactive"}, {"smiles": "Cc1ccc(NC(=S)N2CCCC(c3ccccc3)=N2)cc1", "Potency": "inactive"}, {"smiles": "CCc1ccc(C(CNc2nc(C(F)(F)F)nc3ccccc23)N(C)C)cc1", "note": "(stereo unspecified)", "Potency": "11.7 µM (active)"}, {"smiles": "CS(=O)(=O)c1ccc2nc(NC(=O)c3ccc(N4CCCC4=O)cc3)sc2c1", "Potency": "inactive"}, {"smiles": "CC(=O)Cn1cnc2c(cnn2-c2ccccc2)c1=O", "Potency": "inactive"}, {"smiles": "CC(C)c1c(C(=O)N/N=C/c2ccccc2C(=O)O)nnn1-c1nonc1N", "Potency": "inactive"}, {"smiles": "O=C(Nc1ccccc1Cl)NC1(C(=O)N2CCOCC2)CCCCC1", "Potency": "inactive"}, {"smiles": "O=C(c1cc(-c2ccc(O)cc2)on1)N1CCOCC1", "Potency": "inactive"}, {"smiles": "Clc1ccc(C(Cn2ccnc2)OCc2ccsc2Cl)c(Cl)c1", "note": "(stereo unspecified)", "Potency": "6.75 µM (active)"}, {"smiles": "Cc1ccc(SCCC(=O)NCc2ccccn2)cc1", "Potency": "inactive"}, {"smiles": "Cc1ccc(NS(=O)(=O)c2ccc3c(c2)CC(=O)N3)cc1Cl", "Potency": "inactive"}, {"smiles": "CCOC(=O)c1ccc(S(=O)(=O)N(CCO)Cc2cc3cc(OC)c(OC)cc3[nH]c2=O)cc1", "Potency": "inactive"}, {"smiles": "COc1ccc(C(=O)OCC(=O)c2ccc(C)c(S(=O)(=O)N3CCOCC3)c2)cc1OC", "Potency": "inactive"}, {"smiles": "Cc1[nH]c2ccccc2c1C(=O)C(C)Sc1nnc(C2CC2)o1", "note": "(stereo unspecified)", "Potency": "4.15 µM (active)"}, {"smiles": "C=CCn1c(SCn2nnc3ccccc3c2=O)nnc1-c1ccc(Cl)cc1", "Potency": "11.7 µM (active)"}, {"smiles": "COc1ccc(C(=O)n2nc(C)c(Br)c2C)cc1OC", "Potency": "inactive"}, {"smiles": "CN(C1CCS(=O)(=O)C1)S(=O)(=O)c1ccc2ccccc2c1", "note": "(stereo unspecified)", "Potency": "inactive"}, {"smiles": "CC(=O)c1ccc(N2CCN(C(=O)CCNC(=O)Cn3ccc4ccccc4c3=O)CC2)cc1", "Potency": "inactive"}, {"smiles": "CC1C(=O)Nc2ccc(S(=O)(=O)N3CCN(c4ccccc4F)CC3)cc2NC1=O", "note": "(stereo unspecified)", "Potency": "inactive"}, {"smiles": "CCOc1ccc(N(C)S(=O)(=O)c2cnc[nH]2)cc1", "Potency": "inactive"}, {"smiles": "CC1CCC(NC(=O)C2c3ccccc3C(=O)N2Cc2ccc3c(c2)OCO3)CC1", "note": "(stereo unspecified)", "Potency": "inactive"}, {"smiles": "CC(NC(=O)c1cc2cc(Cl)ccc2oc1=N)c1ccccc1", "note": "(stereo unspecified)", "Potency": "inactive"}]}]}
